# In PubChem BioAssay AID2732 (Emory University Molecular Libraries Screening Center, 2010):
# Hit rate of the full screen: of about 220,000 compounds, about 8,200 (3.7%) were called active.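 The calls were made as follows: active = compounds that reduced the stress-induced luciferase reporter signal by more than about 70% of percent inhibition (limit read from the data); inactive = the rest.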 The list comes from a sample in which actives are over-represented; it also holds similar structures and randomly drawn compounds.
# Assay: inhibitors of CHOP promoter induction, primary screen, cell-based, unfolded protein response, luciferase reporter (AID 2732);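 also: 0% = tunicamycin plus vehicle and 100% = wells without tunicamycin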
# Conditions: CHO-K1 CHOP-promoter luciferase, tunicamycin-induced, 15-18 h; at 10 µM; active compounds read high
row,Structure (SMILES),inhibition
1,Cc1ccc(-c2cn3cc([N+](=O)[O-])ccc3n2)cc1,54.5% (inactive)
2,CNC(=O)c1ccsc1NC(=O)c1ccc(S(=O)(=O)N2CCc3ccccc32)cc1,37.3% (inactive)
3,Cc1ccc(O)c(CNc2nc3ccccc3n2C)c1,11.9% (inactive)
4,Cc1ccc(-n2c(SCC(=O)Nc3ncc(Cl)cc3Cl)nc3ccccc32)cc1,49.5% (inactive)
5,CC(Sc1nc2c([nH]c3ccccc32)c(=O)n1C)c1ccccc1 (configuration not stated),94.8% (active)
6,COc1ccc(/C=N/NC(=O)c2ccccc2)cc1OS(=O)(=O)c1ccccc1,7.47% (inactive)
7,O=C(Nc1cccc([N+](=O)[O-])c1)Nc1ccc(Cl)cn1,2.82% (inactive)
8,CC1(C)C2CCC1(C)C(OC(=O)CCn1ccnc1)C2 (configuration not stated),4.53% (inactive)
9,CCCCCOc1ccc(/C=C/C(=O)NCCc2nc3ccccc3[nH]2)cc1OC,70.7% (active)
10,Cc1ccc(NC(=O)Nc2ccc3oc(C)nc3c2)cc1,-9.69% (inactive)
11,CC1(C)CC2CC(C)(CN2c2ncnc3ccc(Br)cc23)C1 (configuration not stated),70.5% (active)
12,Cc1cc(C(=O)Nc2c(C)n(C)n(-c3ccccc3)c2=O)cs1,23.5% (inactive)
13,Cc1cc(C)cc(NS(=O)(=O)c2ccc(F)cc2)c1,10.9% (inactive)
14,CCOC(=O)CC(=O)CSc1nc(-c2ccccc2)cc(-c2ccc(Cl)cc2)c1C#N,-3.89% (inactive)
15,COc1c(N2CCN(C(=S)Nc3ccccc3F)C(C)C2)c(F)cc2c(=O)c(C(=O)O)cn(C3CC3)c12 (configuration not stated),2.97% (inactive)
16,Cc1cccc(C(=O)Nc2ccccc2N2CCN(c3ccc(F)cc3)CC2)c1,30.4% (inactive)
17,CSc1ccc(S(=O)(=O)NC2CCCCC2)cc1,1.25% (inactive)
18,COC(=O)[C@H](Cc1ccccc1)NC(=O)Nc1ccc(OC)cc1,4.48% (inactive)
19,COc1cc2[nH]c(=S)n(Cc3ccc(C)o3)c(=O)c2cc1OC,7.74% (inactive)
20,CN(C)CCCn1c(SCCN2C(=O)c3ccccc3C2=O)nc2ccccc2c1=O,4.6% (inactive)
21,Cc1cccc(NC(=O)c2sc3nc4c(c(-c5ccco5)c3c2N)CCC4)c1,34.4% (inactive)
22,COC(=O)c1ccc(COc2cc([N+](=O)[O-])cc3cccnc23)cc1,5.56% (inactive)
23,NC(=O)COc1ccc(C23CC4CC(CC(C4)C2)C3)cc1,103% (active)
24,CC(=O)N1CC[n+]2c(-c3ccc([N+](=O)[O-])cc3)csc21,-3.95% (inactive)

row,Structure (SMILES),inhibition
1,Cc1nc(C)c2c(c1C(F)(F)F)-c1ccccc1C2(F)F,84.7% (active)
2,O=C(NCCCN1CCOCC1)c1ccc([N+](=O)[O-])cc1[N+](=O)[O-],-3.24% (inactive)
3,Cc1cccc(N2CCN(Cc3nc(C4CC4)no3)CC2)n1,-7.46% (inactive)
4,Cc1ccc(SCCC(=O)Nc2cc(C)on2)cc1,20.7% (inactive)
5,O=C(CN1CCCCC1)Nc1ccccc1Cl,10.1% (inactive)
6,Cc1nc2ccccc2cc1O,-6.19% (inactive)
7,O=C(Nc1ccccc1)Nc1nc2ccccc2s1,-20.1% (inactive)
8,Cc1ccc2c(c1)C(c1ccccc1)N(C(=O)c1ccc(S(=O)(=O)N3CCOCC3)cc1)CC(=O)N2 (configuration not stated),18% (inactive)
9,CCCN(c1ccc(C)cc1)c1nc(=O)c2cccnc2s1,12.3% (inactive)
10,Cc1cccc2c1-c1sc(C(=O)NCCCN3CCc4ccccc4C3)cc1CO2,35.6% (inactive)
11,Cc1ccc(C(=O)NCC(=O)OCC(=O)Nc2cccc(S(=O)(=O)N3CCCC3)c2)cc1C,-17.8% (inactive)
12,COc1ccc2c(c1)C(=C(C#N)C#N)C(=O)N2CCc1ccccc1,-16.5% (inactive)
13,CCn1c(SCC(=O)Nc2ccccc2F)nc2c(c1=O)SC(C)C2 (configuration not stated),-15.6% (inactive)
14,CC(=O)Nc1ccc(/C(C)=N/NC(=O)CN(c2ccccc2Br)S(C)(=O)=O)cc1,91.8% (active)
15,C/C(=N\NC(=O)CC(C)C)c1c(C(F)(F)F)[nH]n(-c2nc3ccccc3s2)c1=O,-21.3% (inactive)
16,O=[N+]([O-])c1cc([N+](=O)[O-])c2cccnc2c1O,16.7% (inactive)
17,O=C(Nc1nc2ccc([N+](=O)[O-])cc2s1)c1ccc(S(=O)(=O)N2CCCc3ccccc32)cc1,80.6% (active)
18,CCC(C(=O)OCC(=O)Nc1c(Cl)cc(Cl)cc1Cl)c1ccccc1 (configuration not stated),48.2% (inactive)
19,CC1=NOC(=O)/C1=C\c1ccccc1,-18.4% (inactive)
20,Cc1ccc(Nc2nc(-c3ccc(O)cc3O)cs2)nc1,88.9% (active)
21,CCn1c(SCC(=O)Nc2sc(C)c(C)c2C#N)nnc1C1CC1,5.65% (inactive)
22,CCN(CC)S(=O)(=O)c1cc([N+](=O)[O-])ccc1NNC(=O)Nc1ccccc1,94.6% (active)
23,Cc1ccc(Cl)c(OCC(=O)NN2CCN(C)CC2)c1,5.66% (inactive)
